In PubChem BioAssay (NCI):
The panel holds about 83,000 compounds, 20% with a hit somewhere; the sample as a whole holds those more often.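 Method: cells in 96-well plates; compound added at one concentration; 48 h incubation; percent growth measured; values under 10 scored active.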 Values without a mark were called inactive. Active and inactive are the calls of the source.

Legend:
Assay in all cases: NCI-60 one-dose screen, 48 h (100 = growth as untreated, 0 = no growth, -100 = all killed)
Settings in all cases: 10 µM unless noted
NCI-H23 lung = system: NCI-H23 lung
NCI-H226 lung = system: NCI-H226 lung
NCI-H322M lung = system: NCI-H322M lung
HOP-62 NSCLC = system: HOP-62 NSCLC
NCI-H460 lung = system: NCI-H460 lung
HOP-92 NSCLC = system: HOP-92 NSCLC
NCI-H522 lung = system: NCI-H522 lung
A549/ATCC NSCLC = system: A549/ATCC NSCLC
786-0 renal = system: 786-0 renal
COLO 205 colon = system: COLO 205 colon

| Structure (SMILES) | growth (NCI-H23 lung) | growth (NCI-H226 lung) | growth (NCI-H322M lung) | growth (HOP-62 NSCLC) | growth (NCI-H460 lung) | growth (HOP-92 NSCLC) | growth (NCI-H522 lung) | growth (A549/ATCC NSCLC) | growth (786-0 renal) | growth (COLO 205 colon) |
| --- | --- | --- | --- | --- | --- | --- | --- | --- | --- | --- |
| COc1ccc(/C(=C\c2cc(OC)c(OC)c(OC)c2)C(=O)N2CCCNCC2)cc1 | 104% | 100% | 103% | 106% | 110% | 102% | 100% | 105% | 111% | 110% |
| C/C(=N\NC(=S)N1CCCCC1)c1ccccn1 | 30.8% | 7.07% (active) | 4.53% (active) | 21% | -23.9% (active) | -1.04% (active) | 11.5% | 9.13% (active) | 15.5% | -14% (active) |
| Cc1ccc(NC(=O)Cn2nncc2CN2C(=O)CSC2=O)cc1C | 96.8% | 90.7% | 103% | 98.5% | 105% | 112% | 94.8% | 102% | 108% | 106% |
| O=C(Nc1ccc(OS(=O)(=O)c2ccc(F)cc2)cc1)C12CC3CC(CC(C3)C1)C2 | 74.9% | 87.6% | 92.4% | 54.1% | 63.6% | 48.1% | 66% | 56.2% | 59.3% | 54.3% |
| Oc1c(C(c2ccc(F)cc2)N2CCCCC2)ccc2cncnc12 (stereo not given) | 16.1% | -0.0481% (active) | 19.4% | 11.6% | 4.38% (active) | -14.4% (active) | 4.34% (active) | 5.08% (active) | 23.1% | -30.1% (active) |
| COc1ccc(NC(=O)/C=C/c2ccc(NC(=O)N3CCCC3)cc2)cn1 | 105% | 96.6% | 106% | 104% | 105% | 103% | 95.9% | 100% | 109% | 112% |
| Nc1nc(N)c2cc(Sc3ccc(Cl)cc3)ccc2n1 | 33.6% | 48.9% | 27.7% | 53.1% | 13.4% | 6.59% (active) | 21% | 15.2% | 28% | -45.6% (active) |
| Cc1cc(O)ccc1C1=NN(c2ccc(S(N)(=O)=O)cc2)C(=O)CC1 | 64.3% | 94.6% | 121% | 80.2% | 12.1% | 89.7% | -36.6% (active) | 43.9% | 60.4% | 55.6% |
| Fc1cc(-c2nnc3sc(-c4ccc(Cl)cc4)nn23)c(Cl)cc1Cl | 91.6% | 93.2% | 82.3% | 116% | 103% | 74.8% | 82.8% | 93.8% | 95.3% | 106% |
| CCCCn1c(C)nc2cc(Nc3nc(Cl)nc4nc[nH]c34)ccc21 | 77.9% | 75% | 76.8% | 66% | 84.7% | -1.07% (active) | 78.9% | 85% | 76.4% | 89.7% |
| Cc1[nH]nc2ccc3nc(-c4ccc5[nH]ncc5c4)c4c(c3c12)CCCC4 | 31.1% | 16.2% | 36.9% | 18.5% | 19.3% | 2.41% (active) | 0.13% (active) | 12.6% | 34.4% | 8.58% (active) |
| COC(=O)C1(C)COP(=O)(NC23CC4CC(CC(C4)C2)C3)OC1 (stereo not given) | 106% | 108% | 99% | 99% | 103% | 83.6% | 89.5% | 99.7% | 102% | 103% |
| COc1cccc2nc(Nc3cccc(NC(=O)c4ccc(N5CCN(C)CC5)c(C(F)(F)F)c4)c3)ccc12 | 62.6% | 43.2% | 42.6% | 18.2% | -9.94% (active) | 13% | -14.2% (active) | 25.3% | -57.8% (active) | -59.2% (active) |
| CCc1oc2ccccc2c1C(=O)c1cc(I)c(O)c(I)c1 | 58.5% | 74.8% | 98.3% | 108% | 21.6% | 53.2% | 30% | 40.3% | 62% | 104% |
| O=C1Nc2ccccc2/C1=C/c1c[nH]c2ccccc12 | 78.9% | 83.4% | 70.1% | 66% | 88.7% | 65.2% | 88.7% | 77.3% | 105% | 115% |
| COc1ccc(-c2[nH]nc(N)c2-c2cc(OC)c(OC)c(OC)c2)cc1 | 17.4% | 68.3% | 7.95% (active) | 22% | 7.6% (active) | 31.3% | -32% (active) | 19.3% | 24% | -61.6% (active) |
| COc1ccc2[nH]c(O)c(/C=c3/ccc4c(c3)N=C(c3ccc(C(F)(F)F)cc3)N=4)c2c1 | 82.4% | 96.9% | 76.1% | 100% | 53.5% | 71.9% | 89.6% | 66.4% | 37.3% | 102% |
| Nc1nc(N)c2c(n1)NC(c1sc(Cl)nc1Cl)CC(c1ccccc1)=N2 (stereo not given) | 76.4% | 73.6% | 101% | 41.9% | 26.8% | 48.7% | 9.11% (active) | 43.1% | 62% | 46.7% |
| Cc1cc(-c2nnc(/C=C/c3ccc4c(c3)OCO4)o2)n[nH]1 | 77.7% | 95.2% | 66.5% | 78.5% | 84.3% | 80.7% | 15.2% | 58.7% | 97.2% | 61.6% |
| COc1ccccc1NC(=O)OCC12COCN1COC2 | 100% | 99% | 107% | 104% | 104% | 105% | 100% | 92.9% | 103% | 108% |
| COc1cc(C)c2c(=O)c3c(oc2c1)C(=O)c1c(O)c(OC)cc(O)c1C3=O | -2.42% (active) | 30.7% | 14.2% | 25.7% | 1.04% (active) | -32% (active) | -48.3% (active) | 7.31% (active) | 20% | 109% |
| N#Cc1nc(-c2cccc(Br)c2)cc(-c2ccc(Nc3nc(N4CCCCC4)nc(N4CCCCC4)n3)cc2)c1N | 13% | -73.7% (active) | 63.1% | 18.5% | -21.8% (active) | -69.4% (active) | -64.6% (active) | 21.9% | 6.82% (active) | -57.7% (active) |
| Clc1ccc(Nc2ncnc3c2sc2ncccc23)c(Cl)c1 | 14.9% | 43.6% | 45.1% | 1.95% (active) | 10.1% | 22.3% | 31.8% | 26.8% | 17.2% | 27.6% |
| CC(C)COC(=O)NC(C)(C)C | 101% | 104% | 100% | 107% | 107% | 98.9% | 71.5% | 101% | 98.1% | 106% |
| COc1ccc(C(=O)/C=C/c2cn(-c3ccccc3)nc2-c2cccc(Nc3ccnc4cc(Cl)ccc34)c2)cc1 | 101% | 95.4% | 101% | 103% | 96.6% | 64.9% | 96.7% | 95.3% | 99.5% | 102% |
| O=C(/C=C/c1cc([N+](=O)[O-])ccc1Cl)c1ccccc1 | 87.6% | 86.5% | 88.1% | 103% | 97.6% | 73.7% | 82.9% | 91.5% | 78.4% | 109% |
| COc1ccc(-c2cn(-c3cccc(C(=O)/C=C/c4ccc(O)c(OC)c4)c3)c(=O)[nH]2)cc1 | 62.5% | 93.6% | 64.8% | 113% | 31.7% | 22.6% | -4.38% (active) | 31.5% | 34.5% | 105% |
